Compound activity: PubChem BioAssay, several laboratories
A selection: hits, their analogues and other compounds. The true share with any hit is near 5.4%.
Beta cell apopt – blocks beta cell apoptosis. INS-1E cytokine-induced death, ATP luminescence, 48 h; percent of positive-control rescue, neutral wells zero. protection from apoptosis, % (concentration not given with the values). 0.8% of 300,000 active;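 active means Every replicate reaches about 75%, or at least half do and their mean reaches it too, limit read from the data; inconclusive means At least half of replicates reach the limit but their mean does not; inactive means Under half of replicates reach the limit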;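 further: higher means more ATP so stronger rescue from cytokine killing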
Mdm2 MdmX PPI – disrupts the human Mdm2-MdmX interaction. inhibition, % at 8 µM. O15151+Q00987. SaOS-2 split-luciferase Mdm2/MdmX complementation, luminescence. 3% of 330,000 active. AID 485346;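 active means inhibition of at least 50% at 8 µM in the primary screen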
Target sequence (O15151 whole entry, looked up): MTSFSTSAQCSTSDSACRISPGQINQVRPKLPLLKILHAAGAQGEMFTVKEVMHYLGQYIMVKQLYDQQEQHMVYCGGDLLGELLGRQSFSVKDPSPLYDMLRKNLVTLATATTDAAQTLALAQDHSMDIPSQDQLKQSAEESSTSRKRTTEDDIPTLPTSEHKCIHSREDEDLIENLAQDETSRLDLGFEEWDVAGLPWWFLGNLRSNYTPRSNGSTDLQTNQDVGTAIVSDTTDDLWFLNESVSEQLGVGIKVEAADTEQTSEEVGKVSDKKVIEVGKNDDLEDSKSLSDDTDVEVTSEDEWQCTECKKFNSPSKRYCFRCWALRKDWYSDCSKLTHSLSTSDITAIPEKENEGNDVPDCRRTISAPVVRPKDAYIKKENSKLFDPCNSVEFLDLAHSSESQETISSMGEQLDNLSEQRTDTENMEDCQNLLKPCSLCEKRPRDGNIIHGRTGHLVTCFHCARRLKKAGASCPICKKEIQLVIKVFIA
Target sequence (Q00987 whole entry, looked up): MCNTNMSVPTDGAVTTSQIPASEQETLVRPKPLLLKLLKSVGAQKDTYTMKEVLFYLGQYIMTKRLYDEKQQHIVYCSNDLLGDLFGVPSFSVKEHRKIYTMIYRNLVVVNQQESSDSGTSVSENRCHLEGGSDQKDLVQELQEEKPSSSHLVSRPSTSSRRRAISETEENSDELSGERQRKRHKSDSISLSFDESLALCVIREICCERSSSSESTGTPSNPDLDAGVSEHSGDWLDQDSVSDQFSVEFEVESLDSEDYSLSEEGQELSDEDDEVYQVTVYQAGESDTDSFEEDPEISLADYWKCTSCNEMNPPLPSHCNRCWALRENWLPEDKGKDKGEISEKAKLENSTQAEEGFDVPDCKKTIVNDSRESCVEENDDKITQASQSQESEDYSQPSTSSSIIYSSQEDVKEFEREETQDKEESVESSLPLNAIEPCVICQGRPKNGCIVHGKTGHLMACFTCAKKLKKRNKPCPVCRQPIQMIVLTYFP
MPTP inh – inhibitors of mitochondrial permeability transition pore. 1.4% of 360,000 active. inhibition, % at 10 µM. AID 602449. isolated mouse mitochondria, Ca2+ swelling absorbance, 30 min;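 active means inhibition of 50% or more, scaled per plate between neutral and stimulator controls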
Calb FLC – C. albicans growth modulation with fluconazole; C. albicans CaCi-2 (fluconazole-resistant clinical isolate) + fluconazole, Alamar Blue growth, 48 h; growth inhibition, % (concentration not given with the values); 0.57% of 300,000 active; AID 1979;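 active means growth inhibition above about 58% in most replicates, limit read from the data, passing the limit was not always enough; inconclusive means exactly half the replicates above a set limit; inactive means most replicates below a set limit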;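 further: all wells also contain fluconazole at 8 µg/ml as a sub-toxic cotreatment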
SKKanGAS inh – SKKanGAS growth inhibition; S. pyogenes SKKanGAS, kanamycin growth, BacTiter-Glo, 6 h; inhibition, % at 7.5 µM; 1.3% of 300,000 active; AID 1662;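 active means mean replicate score, as percent of positive control median, at least 50; inconclusive means mean below 50 but one replicate at or above 50; inactive means mean and every replicate below 50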;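 further: strain carries kanamycin resistance gene driven by streptokinase promoter and grows in 40 µg/ml kanamycin; loss of luminescence reflects streptokinase promoter inhibition or plain growth inhibition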
CSC inhib – blocks cancer stem cells. AID 2717. inhibition, % at 7.5 µM. cancer stem cell-like cells viability, luminescence. 1.1% of 300,000 active; in the data active means inhibition above about 75%; inconclusive means no clear call, values can overlap the other calls; tested in HMLE shEcad cells
Mdm2 MdmX conf – confirmation of human Mdm2/MdmX interaction inhibitors. Mdm2-MdmX binding, luminescent assay. inhibition, % at 8 µM. shares compounds with Mdm2 MdmX PPI. 55% of 10,000 active; in the data active means inhibition above about 40%
Full FLuc ctr – counter-screen for Mdm2/MdmX inhibitors: full-length luciferase. shares compounds with Mdm2 MdmX PPI. SaOS-2 full-length luciferase counterscreen, luminescence. inhibition, % at 8 µM. 77% of 6,200 active. AID 504607;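 active means mean inhibition at 8 µM reaching about 37%, which flags the compound as non-specific, limit read from the data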;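 further: p53-null SaOS-2 cells with luciferase driven by a doxycycline-inducible promoter; compound on cells about two nights before reading with doxycycline added after day one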
Of the large screens only hits and unclear results are named; the others gave an inactive call (follow-up assays come after a bar, where shown).

O=C(Nc1cccc(NC(=O)c2cccs2)c1)c1ccc([N+](=O)[O-])o1	Mdm2 MdmX PPI 60.6, SKKanGAS inh 58.8, CSC inhib inconclusive | Mdm2 MdmX conf 56.5 | Full FLuc ctr 44.1
Cc1ccccc1-c1nc(CN2CCC(C(=O)O)CC2)c(C)o1	none
Cc1ccc(NC(=S)NCc2ccc(F)cc2)cc1	none (no result: Beta cell apopt)
O=C(OCc1c(-c2ccccc2)ncc2ccccc12)c1ccc(C(F)(F)F)cc1	Mdm2 MdmX PPI 78.4 (no result: Calb FLC, SKKanGAS inh) | Mdm2 MdmX conf inactive
Cc1nc2ccc(S(=O)(=O)Nc3ccccc3C)cc2s1	none
CCC1=NN(C(=O)c2ccccc2Br)C(O)(c2ccc(Br)cc2)C1 (stereo unspecified)	none
Cc1ccc(C(=O)/C=C/c2ccc(F)cc2)o1	none (no result: Beta cell apopt)
Cc1cccc(/C=C/c2onc(C)c2S(=O)(=O)N2CCC(C(=O)N3CCC(C)CC3)CC2)c1	Mdm2 MdmX PPI 52 | Mdm2 MdmX conf inactive
CCC(CC)C1C(C#N)=C(N)Oc2n[nH]c(C)c21 (stereo unspecified)	Mdm2 MdmX PPI 51.8 | Mdm2 MdmX conf inactive
CC(=O)Nc1ccc(S(=O)(=O)NC2(C(F)(F)F)NC(=O)N(c3ccc(Cl)cc3)C2=O)cc1 (stereo unspecified)	none
CCc1nc(N2CCCCC2)c2oc3ccccc3c2n1	none
O=C(COc1ccccc1)NC(=S)Nc1ccc2c3c(cccc13)CC2	none
NCC(c1ccccc1)c1c[nH]c2ccccc12 (stereo unspecified)	none
COc1ccc2c3n(nc2c1)CCN=C3c1cc(Cl)c(N)c(Cl)c1	Mdm2 MdmX PPI 64.8 (no result: Calb FLC, SKKanGAS inh) | Mdm2 MdmX conf 62.2 | Full FLuc ctr 65.1
CC(=O)c1ccc(N2CCN(C(=O)C3CCN(S(=O)(=O)c4ccc5c(c4)CC(C)N5C(C)=O)CC3)CC2)cc1 (stereo unspecified)	none
CCN(CC)C(=O)CN1C(=O)/C(=C/c2ccccc2)SC1=S	Mdm2 MdmX PPI 63 | Mdm2 MdmX conf 45 | Full FLuc ctr inactive
Cc1ccc(/C=C2/SC(=S)N(CCC(=O)N3CCOCC3)C2=O)cc1	none
CN(C)CCNc1ncnc2c1sc1nc(-c3ccccc3)c3c(c12)CCCC3	Mdm2 MdmX PPI 100.3 | Mdm2 MdmX conf 69.7 | Full FLuc ctr 40.6
CCc1ccc(S(=O)(=O)NCc2cccs2)cc1	none
CCC(=O)NC(c1ccc(OC)cc1)c1cc(Cl)c2cccnc2c1O (stereo unspecified)	Beta cell apopt 96, Mdm2 MdmX PPI 79, Calb FLC 104, CSC inhib 119 | Mdm2 MdmX conf 81 | Full FLuc ctr inactive
CC(=O)NNC(=S)NC(=O)c1cccc([N+](=O)[O-])c1	none (no result: Beta cell apopt)
CN(Cc1c(C(=O)N/N=C/c2cccs2)nnn1-c1nonc1N)c1ccccc1	none (no result: Calb FLC)
Cc1ccc(-c2nc(CN3CCCCC3c3cccc(F)c3)c(C)o2)o1 (stereo unspecified)	none
CC(=O)N(C)c1ccc(NC(=O)C(Sc2ccccc2)c2ccccc2)cc1 (stereo unspecified)	none (no result: Beta cell apopt)
CCN(C(=O)COC(=O)CC1CCCCC1)c1c(N)n(Cc2ccccc2)c(=O)[nH]c1=O	none (no result: Calb FLC, SKKanGAS inh)
Cc1sc2ncnc(N3CCCCC3)c2c1C	none
Cc1ccc(-n2ncc3c(SCc4cccc(C)c4)ncnc32)cc1	none
COc1ccc(C2CC(c3cccc(F)c3)=NN2c2ccc(S(N)(=O)=O)cc2)cc1 (stereo unspecified)	Mdm2 MdmX PPI 81 (no result: Beta cell apopt, Calb FLC, SKKanGAS inh, CSC inhib) | Mdm2 MdmX conf inactive
CCOc1cccc(/C=N/NC(=O)c2cc(C3CC3)[nH]n2)c1O	Beta cell apopt 95.8, Mdm2 MdmX PPI 59.4, CSC inhib 127.6 | Mdm2 MdmX conf inactive
C#CCOCCOCCOCCNc1nc(N2CCN(C(=O)[C@H]([C@@H](C)CC)n3cc([C@@H](N)CC(C)C)nn3)CC2)nc(N2CCN(C(=O)[C@H](CCCCN)n3cc([C@@H](N)CC(C)C)nn3)CC2)n1	none (no result: MPTP inh)
CCOC(=O)C(C)On1c(-c2ccccc2)nc2ccc([N+](=O)[O-])cc21 (stereo unspecified)	none
COc1ccc(C(=O)C/C(=C\C(=O)c2ccc(C)cc2)c2ccccc2)cc1	Beta cell apopt inconclusive, Mdm2 MdmX PPI 86 (no result: CSC inhib) | Mdm2 MdmX conf 84 | Full FLuc ctr inactive
C1=CC2=NC34CCCCC3CC3=C(CCCC3)N4C2=CC1=NC1CCCCC1 (stereo unspecified)	Mdm2 MdmX PPI 100.3 | Mdm2 MdmX conf 77.7 | Full FLuc ctr 37.6
O=S(=O)(c1ccc(NC(=S)N/N=C/c2ccc(Oc3ccccc3)cc2)cc1)N1CCOCC1	Mdm2 MdmX PPI 64 | Mdm2 MdmX conf inactive | Full FLuc ctr 85
CCc1ccc(NC(=O)/C(C#N)=C/c2cn(CC(=O)O)c3ccccc23)cc1	none
Oc1ccc(Nc2nc3ccccc3nc2Nc2ccc(O)cc2)cc1	Mdm2 MdmX PPI 100.4, CSC inhib 77.9 (no result: Beta cell apopt) | Mdm2 MdmX conf inactive
CC(C)c1ccc(/C=C/C(=O)Nc2nc3ccc([N+](=O)[O-])cc3s2)cc1	Mdm2 MdmX PPI 56.2 | Mdm2 MdmX conf inactive
COc1ccc(C2=NNC(=Nc3cc(S(=O)(=O)N(C)C)ccc3C)SC2)c(OC)c1	Beta cell apopt 103, Mdm2 MdmX PPI 67 | Mdm2 MdmX conf 50 | Full FLuc ctr 54
Cn1c(C(=O)NCc2cccs2)cc2oc3ccccc3c21	Mdm2 MdmX PPI 77 | Mdm2 MdmX conf 72 | Full FLuc ctr inactive
CC(CC(=O)Nc1ccc2c(c1)c(=O)n(C)n2-c1ccccc1F)c1ccccc1 (stereo unspecified)	none (no result: Beta cell apopt, Mdm2 MdmX PPI, Calb FLC, SKKanGAS inh, CSC inhib)
CCCCCCn1c2c(c(=N)c3c1CCC3)CCC2	Beta cell apopt 108.6, Mdm2 MdmX PPI 67.2 | Mdm2 MdmX conf 60.5 | Full FLuc ctr 38.9
COc1cc(NC(=O)C2=C(N3CCOCC3)/C(=C\c3ccc(N(C)C)cc3)CCC2)cc(OC)c1OC	Mdm2 MdmX PPI 59.9, CSC inhib 87.1 | Mdm2 MdmX conf 47.4 | Full FLuc ctr 86.8
Cn1cccc1C(=O)NS(=O)(=O)c1ccccc1Cl	none
CCc1nc2ccc(C(=O)N3CCNC(=O)C3)cn2c1N(C)CCC(C)C	none (no result: Beta cell apopt, Mdm2 MdmX PPI, Calb FLC, SKKanGAS inh, CSC inhib)
Cc1nc2ccc(C(=O)N3c4ccccc4CC3C)cc2s1 (stereo unspecified)	Mdm2 MdmX PPI 66, Calb FLC 116 | Mdm2 MdmX conf 58 | Full FLuc ctr 50
COC(=O)c1ccc(COc2ccccc2/C=N/NS(=O)(=O)c2ccccc2)cc1	Mdm2 MdmX PPI 52 | Mdm2 MdmX conf 52 | Full FLuc ctr 115
COc1ccc(-c2cn[nH]c2-c2ccc(OC)cc2O)cc1	Mdm2 MdmX PPI 70.7 | Mdm2 MdmX conf 61.9 | Full FLuc ctr inactive
CC(=O)c1cccc(NC(=O)COC(=O)CCC(=O)c2ccc(F)cc2)c1	none (no result: Calb FLC, SKKanGAS inh)
Cc1cc(OCC(=O)N2CCC(C(=O)O)CC2)c2c(C)c(C)c(=O)oc2c1	none
O=C(NC1CC1)c1c(O)c2ccccc2[nH]c1=O	Mdm2 MdmX PPI 59 | Mdm2 MdmX conf inactive
O=C(/C=C/c1cccnc1)c1ccc(NC(=O)c2cccc(Br)c2)cc1	none
O=C(CCN1C(=O)/C(=C/c2cccs2)SC1=S)N1CCCCC1	Mdm2 MdmX PPI 68 | Mdm2 MdmX conf 52 | Full FLuc ctr 45
